The target of assay [1] is Hexokinase-4 (Homo sapiens) + Glucokinase regulatory protein (Homo sapiens) (UniProt P35557+Q14397). Briefly: qHTS assay for inhibitors of recombinant human GCK-GKRP interaction: HTRF assay (AID 743207).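 Also: 0% = DMSO with GCK present and -100% = DMSO wells lacking GCK.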 In short, it runs like this: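 GST-GCK and FLAG-GKRP (5 nM each) were combined with 2 uM S6P in pH 7.1 Hepes/MgCl2/KCl/DTT buffer, then compound and anti-FLAG XL665/anti-GST K antibodies were added. After 60 min at room temperature, HTRF 665/615 nm emission was read.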
Chain of Hexokinase-4 (Homo sapiens) + Glucokinase regulatory protein (Homo sapiens) (P35557 whole entry, looked up): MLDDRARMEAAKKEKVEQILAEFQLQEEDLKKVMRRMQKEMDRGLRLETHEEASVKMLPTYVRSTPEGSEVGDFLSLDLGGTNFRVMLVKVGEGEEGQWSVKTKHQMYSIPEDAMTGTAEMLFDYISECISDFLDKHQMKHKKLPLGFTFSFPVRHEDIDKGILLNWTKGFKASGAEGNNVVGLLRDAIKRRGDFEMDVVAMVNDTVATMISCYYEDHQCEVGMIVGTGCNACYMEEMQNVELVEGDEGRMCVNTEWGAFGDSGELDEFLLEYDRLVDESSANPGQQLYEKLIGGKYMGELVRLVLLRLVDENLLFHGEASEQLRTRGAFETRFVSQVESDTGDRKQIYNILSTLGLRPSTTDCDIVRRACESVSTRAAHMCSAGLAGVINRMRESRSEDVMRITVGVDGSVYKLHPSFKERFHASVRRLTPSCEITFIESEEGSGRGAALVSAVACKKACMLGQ
Chain of Hexokinase-4 (Homo sapiens) + Glucokinase regulatory protein (Homo sapiens) (Q14397 whole entry, looked up): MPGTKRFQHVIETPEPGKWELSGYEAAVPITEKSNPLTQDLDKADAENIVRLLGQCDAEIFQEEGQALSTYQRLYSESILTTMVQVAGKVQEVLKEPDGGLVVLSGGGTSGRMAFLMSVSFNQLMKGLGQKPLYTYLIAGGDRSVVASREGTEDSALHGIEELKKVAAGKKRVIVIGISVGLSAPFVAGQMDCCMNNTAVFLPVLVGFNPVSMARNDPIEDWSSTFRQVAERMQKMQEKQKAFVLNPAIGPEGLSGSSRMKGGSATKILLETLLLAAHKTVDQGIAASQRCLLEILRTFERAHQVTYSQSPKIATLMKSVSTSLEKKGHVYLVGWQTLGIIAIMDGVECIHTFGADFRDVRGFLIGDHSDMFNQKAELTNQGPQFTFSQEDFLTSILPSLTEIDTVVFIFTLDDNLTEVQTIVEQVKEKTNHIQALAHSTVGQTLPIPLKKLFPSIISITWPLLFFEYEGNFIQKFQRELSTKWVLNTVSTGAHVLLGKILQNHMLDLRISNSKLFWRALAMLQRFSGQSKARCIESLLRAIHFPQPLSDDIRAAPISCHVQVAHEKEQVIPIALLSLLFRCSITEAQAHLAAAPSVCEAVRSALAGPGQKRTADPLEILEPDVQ
For orientation: Quantitative high-throughput screening tests each substance at several concentrations.

Assay [2] in a line: qHTS Assay for Identifying Gametocytocidal Compounds (AID 743244). Also: potency is read from the fitted curve at half-maximal effect.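 As to max response: % is scaled to controls: 0 for no effect and ±100 for the full control effect; actives lower the fluorescent signal which means gametocytes are killed.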 The conditions noted are these: P. falciparum 3D7 stage III-V gametocytes, alamarBlue, 72 h; max response: stronger effect = lower value. In short, it runs like this: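 Stage III–V gametocytes of P. falciparum 3D7 were seeded at 20,000 cells/well onto pre-dispensed compounds. After 72 h, 37 °C, 5% CO2, alamarBlue was added for another 24 h.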

A short description of assay [3]: qHTS profiling for inhibitors of Plasmodium falciparum (3D7) proliferation (AID 743322; call rule not given here;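 also: infected erythrocytes exposed to compound for 72 h before lysis; 100% = DMSO vehicle wells and 0% = 0.29 µM artemisinin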). The conditions noted are these: P. falciparum 3D7 proliferation; at 28.7 µM (top of the series) unless noted. In short, it runs like this: (§1)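 Parasite DNA was quantified by SYBR Green I fluorescence (ex 485, em 535 nm) after overnight lysis in saponin/Triton buffer at room temperature. Cultures at 0.3% parasitemia and 2.5% hematocrit were first exposed to compound for 72 h at 37 C; signals were normalised to artemisinin (0.29 uM) and vehicle wells.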

Assay [4] in a line: qHTS profiling for inhibitors of Plasmodium falciparum (DD2) proliferation (AID 743323; call rule not given here). The conditions noted are these: lower = more inhibition; at 28.7 µM (top of the series) unless noted. In short, it runs like this:
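1536-well qHTS; infected RBCs 0.3% parasitemia/2.5% Hct final; cpd 72 h 37 C 5% CO2; lysis buffer + SYBR Green I, o/n RT dark; FI 485/535; norm. to 0.29 uM artemisinin and DMSO, plate-stack corrected.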

Assay [5] in a line: qHTS profiling for inhibitors of Plasmodium falciparum (HB3) proliferation (AID 743324).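 Also: 100% = DMSO vehicle wells and 0% = artemisinin-treated control wells.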 The conditions noted are these: Plasmodium falciparum HB3 blood-stage proliferation; at 28.7 µM (top of the series) unless noted. In short, it runs like this:
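SYBR Green fluorescence (485 ex/535 em) of lysed cultures, incubated overnight at room temperature in the dark, quantifies parasite DNA. Infected erythrocytes at 0.3% parasitemia and 2.5% hematocrit were exposed 72 h; values normalized to DMSO and 0.29 uM artemisinin controls.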

Assay [6] can be described thus: qHTS profiling of the MIPE4 collection as inhibitors of Plasmodium falciparum (3D7) proliferation (AID 743344; call rule not given here;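 also: scaled between DMSO vehicle wells and 0.29 µM artemisinin as full inhibition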). The conditions noted are these: P. falciparum 3D7 in erythrocytes, SYBR Green DNA fluorescence, 72 h; at 28.5 µM (top of the series) unless noted. In short, it runs like this:
as §1

Assay [7] in a line: qHTS profiling of the MIPE4 collection as inhibitors of Plasmodium falciparum (DD2) proliferation (AID 743345; call rule not given here). The conditions noted are these: P. falciparum Dd2 in erythrocytes, SYBR Green DNA, 72 h; at 28.5 µM (top of the series) unless noted. In short, it runs like this:
as §1

Assay [8] is described as follows: qHTS profiling of the MIPE4 collection as inhibitors of Plasmodium falciparum (DD2) proliferation (Rep 2) (AID 743346; call rule not given here). The conditions noted are these: P. falciparum Dd2 in erythrocytes, SYBR Green DNA, 72 h; at 28.5 µM (top of the series) unless noted. In short, it runs like this: as §1
A short description of assay [9]: qHTS profiling of the MIPE4 collection as inhibitors of Plasmodium falciparum (HB3) proliferation (AID 743347; call rule not given here;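 also: plate controls were DMSO vehicle wells for no effect and artemisinin wells for full effect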). The conditions noted are these: P. falciparum HB3 in erythrocytes, SYBR Green DNA, 72 h; at 28.5 µM (top of the series) unless noted. In short, it runs like this: as §1
The nature of assay [10]: Cell Proliferation Assay Versus the ED40515 IL2 Independent ATL cell lines (AID 1053194; calls by dose curve). The conditions noted are these: ED40515 IL2-independent ATL cells. In short, it runs like this: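 CellTiter-Glo luminescence, read after 15 min at RT, gave viability of IL-2-free ED40515 cells (1000/well, RPMI plus 5% FBS) following 48 h drug exposure at 37C. Control wells held DMSO or 9.2 uM bortezomib.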

Assay [11] is described as follows: High-throughput drug toxicity screening in the BPDCN cell line Gen2.2 (AID 1224824; call rule not given here;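 also: cells exposed to compounds for 48 h before reading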). The conditions noted are these: Gen2.2 BPDCN cells; at 45.8 µM (top of the series) unless noted. In short, it runs like this: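 Gen2.2 cells (500/well) in phenol red-free RPMI with 10% FBS were exposed to compounds for 48 h at 37 °C, 5% CO2. Viability was read by CellTiter-Glo luminescence and normalized to DMSO (100%) and 9.2 uM bortezomib (0%).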

Assay [12] is described as follows: High-throughput drug toxicity screening in the BPDCN cell line Cal-1 (AID 1224825; call rule not given here). The conditions noted are these: Cal-1 BPDCN cell viability, qHTS; at 45.8 µM (top of the series) unless noted. In short, it runs like this:
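CellTiter-Glo luminescence after 48 h compound exposure; percent activity scaled with DMSO as 100% and bortezomib (9.2 uM final) as 0%. Cal-1 cells seeded at 500/well in RPMI, 10% FBS, no phenol red.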

Assay [13] is described as follows: qHTS assay for measurement of the activity of small molecule inhibitors on Zika virus induced Caspase-3 activity in human iPSC derived neural progenitor cells (hNPCs) (AID 1224857). Also: nearly all actives have a fitted effect of over 65% in size. Also: potency is read from the fitted curve at half-maximal effect. In short, it runs like this:
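Values are percent inhibition of virus-induced caspase-3/7 signal, scaled between uninfected cells and ZIKV-infected cells. Infection used 2 FFU/cell for 6 h after 1 h compound exposure.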

Assay [14] can be described thus: qHTS assay for measurement of the activity of small molecule inhibitors on Zika virus induced Caspase-3 activity in human astrocytoma cells (AID 1224859). Also: potency is read from the fitted curve at half-maximal effect. In short, it runs like this: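 Compound added 1 h pre-infection; ZIKV 2 FFU/cell on SNB-19 cells, 6 h, 37 C/5% CO2. Caspase-Glo 3/7 luminescence; values as % inhibition of ZIKV-induced caspase activity.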
The nature of assay [15]: qHTS Screen of the MIPE 4.0 Collection Against Ewings Sarcoma (RDES) (AID 1259252). Also: potency is read from the fitted curve at half-maximal effect; nearly all actives have a fitted effect of over 35% in size. In short, it runs like this:
(§2)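 Viability screen: 48 h incubation at 37C, 95% humidity, 5% CO2 with serially titrated compound, followed by CellTiter-Glo readout.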

The nature of assay [16]: qHTS Screen of the MIPE 4.0 Collection Against Ewings Sarcoma (TC71) (AID 1259253). Also: potency is read from the fitted curve at half-maximal effect; nearly all actives have a fitted effect of over 40% in size. In short, it runs like this:
as §2

Assay [17] in a line: qHTS Screen of the MIPE 4.0 Collection Against Ewings Sarcoma (EW8) (AID 1259255). Also: potency is read from the fitted curve at half-maximal effect; nearly all actives have a fitted effect of over 35% in size. In short, it runs like this:
as §2

Several values for one entry are separate records, joined by “and”; a condition that tells them apart may be missing. Equal values may be shown once. Records with an inconclusive call do not appear. Where a structure was tested more than once in an assay, its records may differ in their call. Activity calls are given as the source filed them. Unless noted, calls follow the shape of the dose curve; as a rule, active = well fitted curve in the direction sought with a large enough effect; inconclusive = small, poorly fitted or top-dose-only effect, or another doubt; inactive = no such curve, though single readings can be large; an effect the other way counts as inactive or inconclusive.

With `Cc1oncc1C(=O)Nc1ccc(C(F)(F)F)cc1`, the result in assay [1] was inactive. For the same molecule, in assay [2], the max response is 50.5% (inactive) and -6.39% (inactive) and -7.89% (inactive). The remaining parasite growth % (stronger effect = lower value) in assay [3] is 104% and 91.9%. In assay [4], the activity, percent of control was 94.9% and 88.9%. Also, the remaining proliferation (% of control), lower = more inhibition in [5] is 95% and 87.2%. Besides, in assay [6], the parasite growth, % of DMSO control amounted to 13.7%. For the same molecule, the parasite growth remaining, % of DMSO control (lower = more inhibition) in assay [7] was found to be 102%. In [8], this molecule yielded a parasite growth, % of control (lower = inhibition) of 61.2%. The molecule further returned a growth, % of control in assay [9] of 10.6%. For the same molecule, the Potency was 14.8 µM (active) in assay [10]; “inactive and 2.64 µM (active)” in assay [13]; “inactive and 2.64 µM (active)” in assay [14]; 8.33 µM (active) in assay [15]; 18.7 µM (active) in assay [16]; 20.9 µM (active) in assay [17]. In addition, in assay [11], the cell viability, % of control (lower = more cytotoxic) was determined as 32.8%. In [12], this molecule displayed a viability (% of control) of 63.8%.
In the case of `N#CC[C@H](C1CCCC1)n1cc(-c2ncnc3[nH]ccc23)cn1`, the max response in assay [2] is 2.34% (inactive). Besides, the remaining parasite growth % (stronger effect = lower value) in assay [3] was determined as 57.9%. The molecule further returned an activity, percent of control in assay [4] of 48.8%. The remaining proliferation (% of control), lower = more inhibition in assay [5] came to 18.5%. In assay [6], this molecule registered a parasite growth, % of DMSO control of 21.5%. In addition, the parasite growth remaining, % of DMSO control (lower = more inhibition) in [7] turned out to be 64.4%. In [8], the parasite growth, % of control (lower = inhibition) is 55.7%. Moreover, in assay [9], the growth, % of control came out at 40.5%. Besides, the Potency in [10] was 20.9 µM (active); in assay [15], 18.7 µM (active); in assay [16] it was 20.9 µM (active); in [17], 16.6 µM (active). In assay [11], the cell viability, % of control (lower = more cytotoxic) came to 230%. Moreover, the viability (% of control) in assay [12] was found to be 56.3%. The Potency result in [13] and in assay [14] was “inactive” throughout.
For `CC1(C)CNc2cc(NC(=O)c3cccnc3NCc3ccncc3)ccc21`, the max response in [2] is -7.52% (inactive). Moreover, the remaining parasite growth % (stronger effect = lower value) in assay [3] amounted to 70.1%. Further, the activity, percent of control in [4] was found to be 68.6%. For the same molecule, the remaining proliferation (% of control), lower = more inhibition in [5] worked out at 5.63%. This molecule also gave a parasite growth, % of DMSO control in assay [6] of 53.8%. In addition, the parasite growth remaining, % of DMSO control (lower = more inhibition) in assay [7] was 86.3%. This molecule had a parasite growth, % of control (lower = inhibition) in assay [8] of 42.2%. The same molecule showed a growth, % of control in assay [9] of 30.1%. The Potency in assay [10] is 33.2 µM (active); in assay [15] it was 1.05 µM (active); in assay [16] it was 2.35 µM (active); in [17] it was 23.5 µM (active). Further, the cell viability, % of control (lower = more cytotoxic) in assay [11] worked out at 230%. The viability (% of control) in [12] was 69.9%. Further, the Potency result in assay [13] and in assay [14] was “inactive” throughout.
As for `Cc1ccc(-n2nc(C(C)(C)C)cc2NC(=O)Nc2ccc(OCCN3CCOCC3)c3ccccc23)cc1`, the Potency in assay [2] was 12.6 µM (active); in assay [10] it was 26.4 µM (active); in [15], 29.6 µM (active); in [16], 20.9 µM (active). For the same molecule, the remaining parasite growth % (stronger effect = lower value) in assay [3] is 24.3%. The molecule further yielded an activity, percent of control in assay [4] of 14.4%. For the same molecule, in assay [5], the remaining proliferation (% of control), lower = more inhibition was found to be 5.8%. The molecule further came in with a parasite growth, % of DMSO control in assay [6] of 29.4%. In addition, in assay [7], the parasite growth remaining, % of DMSO control (lower = more inhibition) was determined as 84.5%. For the same molecule, the parasite growth, % of control (lower = inhibition) in assay [8] was found to be 31.6%. In addition, the growth, % of control in assay [9] worked out at 72.4%. In assay [11], the cell viability, % of control (lower = more cytotoxic) was 240%. The same molecule yielded a viability (% of control) in assay [12] of 64.8%. For the same molecule, the Potency result in assay [14] was “inactive”.
For `Cc1cc(Nc2nc(N[C@@H](C)c3ncc(F)cn3)ncc2Cl)n[nH]1`, the max response in [2] was 8.89% (inactive). The remaining parasite growth % (stronger effect = lower value) in [3] stood at 108%. The molecule further yielded an activity, percent of control in [4] of 100%. The remaining proliferation (% of control), lower = more inhibition in assay [5] is 101%. This molecule also yielded a parasite growth, % of DMSO control in assay [6] of 6.82%. Besides, the parasite growth remaining, % of DMSO control (lower = more inhibition) in [7] stood at 8.04%. The molecule further showed a parasite growth, % of control (lower = inhibition) in assay [8] of 21.5%. This molecule had a growth, % of control in [9] of 10.9%. Moreover, the Potency is 14.8 µM (active) in assay [10], 6.62 µM (active) in assay [15], 10.5 µM (active) in assay [16] and 26.4 µM (active) in assay [17]. Besides, the cell viability, % of control (lower = more cytotoxic) in assay [11] worked out at 151%. The viability (% of control) in assay [12] stood at 4.1%. In addition, the Potency result in assay [13] and in [14] was “inactive” in each case.
In the case of `COc1ccc2c3n(c(=NC(=O)c4cccnc4)nc2c1OC)CCN3`, the max response in assay [2] is -25% (inactive). In assay [3], the remaining parasite growth % (stronger effect = lower value) was determined as 0.12%. The molecule further had an activity, percent of control in assay [4] of 12.2%. Further, the remaining proliferation (% of control), lower = more inhibition in [5] came out at 1.47%. This molecule came in with a parasite growth, % of DMSO control in assay [6] of 5.7%. In [7], the parasite growth remaining, % of DMSO control (lower = more inhibition) is 10.1%. The molecule also had a parasite growth, % of control (lower = inhibition) in [8] of 7.17%. The growth, % of control in [9] was determined as 3.38%. Besides, the Potency in assay [10] was 23.5 µM (active); in assay [15] it was 2.09 µM (active); in assay [16] it was 10.5 µM (active); in assay [17] it was 20.9 µM (active). For the same molecule, the cell viability, % of control (lower = more cytotoxic) in [11] is 9.57%. The molecule further yielded a viability (% of control) in [12] of 12.7%. Besides, the Potency entry in assay [13] and in [14] was “inactive” each time.

The values above are taken from PubChem BioAssay (NCATS).
